The campaign covered roughly 360,000 compounds. About 7,500 (2.1%) were called active. A call without a number means that no potency is given here. Not shown: some 8% with an inconclusive outcome. Calls come from the whole dose curve; as a rule, active = well fitted cell-killing curve with a large enough effect; inconclusive = small, poorly fitted or top-dose-only effect, or effect the other way, or another doubt; inactive = no such curve, though single readings can be large or run the other way. The full list was thinned out, with actives kept by preference.
Potency is the fitted concentration of half-maximal effect.

This experiment is described as follows: qHTS for induction of synthetic lethality in tumor cells producing 2HG: qHTS for the HT-1080-IDH1KD cell line. To be noted: HT-1080 IDH1 knockdown viability, ATP luminescence, 48 h; series mostly up to 46.1 µM. In short, it runs like this: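 Cytotoxicity counter-line: IDH1KD HT-1080, 48 h, CellTiter-Glo. Curves classed by r2, magnitude and activity.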
Turning to `COc1ccc(OCC(O)CN(C)C(=O)C(C)Oc2ccccc2)cc1` (stereo not drawn), the Potency entry is “inactive”. Regarding `Cc1ccc(C(=O)Nc2ccc(NC(=O)c3cccs3)cc2)c(C)c1`, the Potency is 16.4 µM (active).

Turning to `CC(=O)c1ccc(OCC(=O)N(C)C2CCS(=O)(=O)C2)cc1` (stereo not drawn), the Potency result is “inactive”. Turning to `Cc1cn([C@H]2C[C@H](O)[C@@H](/C=C/C(=O)NCCCc3ccccc3)O2)c(=O)[nH]c1=O`, the Potency result was “inactive”. As for `CC(C)(C)C1CCc2c(sc3nc(SCC(N)=O)nc(N)c23)C1` (stereo not drawn), the figure is 32.6 µM (active); as for `OC(c1ccccc1)c1nc(-c2cnc3ccccc3c2)cs1` (stereo not drawn), “inactive”.

In the case of `Cc1nc2c(OCc3ccc(Cl)cc3Cl)cccn2c1N(C)CC1CC1`, the Potency is 14.6 µM (active). Consider `O=C(N/N=C\c1cccnc1)c1cc(-c2ccccc2)nc2c(Cl)cccc12`, for which the Potency is 9.2 µM (active).

Consider `O=C(Nc1ccc(Br)cn1)c1ccc([N+](=O)[O-])cc1Cl`, for which the Potency result was “inactive”. As for `Nc1nc2c(Br)ccc(Br)c2cc1C(=O)NCCc1ccccc1`, the entry is “inactive”. As for `COc1ccc(CN2C(=O)C(CC(=O)NCCN3CCOCC3)CC(C(=O)N(C(C)C)C(C)C)=C2C)cc1` (stereo not drawn), the entry is “inactive”; as for `Cc1cc(C(=O)OCC(=O)NCc2ccco2)c(C)n1-c1ccccc1`, 3.66 µM (active); as for `CCn1c(SCC(=O)Nc2ccc3c(c2)OCCO3)nnc1-c1ccncc1`, “inactive”. For the compound `OC(COc1ccc(Br)cc1)CN1CCCC1` (stereo not drawn), the Potency result is “inactive”.

Turning to `CCC(O)C1CCN(Cc2cn(-c3ccc(OC)cc3)nc2-c2cccc(F)c2)CC1` (stereo not drawn), the Potency was 14.6 µM (active).

With `COc1cc(C=NNC(=O)c2cccnc2)ccc1OC(=O)c1ccccc1F`, the Potency result was “inactive”. As for `O=C(NCc1ccco1)c1cccc(-c2ccc3nncn3c2)c1`, the entry is “inactive”; as for `Cc1ccc(NC(=O)c2ccco2)cc1`, “inactive”. In the case of `COc1ccc(OC)c(C(O)c2ncc(-c3cccc(C(F)(F)F)c3)[nH]2)c1` (stereo not drawn) it was “inactive”; in that of `Cc1ccc(Cc2cnc(N)s2)o1`, “inactive”.

For the compound `Cc1ccccc1NC(=O)NCC1CCN(Cc2cccc(Cl)c2)CC1`, the Potency entry is “inactive”. In the case of `CC(=O)NC1=NN(C(C)=O)C(C)(c2ccc(Cl)s2)S1` (stereo not drawn) it was 2.31 µM (active); in that of `COCCNc1ncnc2c1ncn2[C@H]1CN(Cc2ccc(OC)cc2)C[C@@H](CO)O1`, “inactive”; in that of `CCc1ccccc1NC(=O)CSc1nnc([C@@H](NC(=O)OC(C)(C)C)C(C)CC)o1` (stereo partly drawn), “inactive”.

Take `Cc1oc2c(F)c(F)c(F)c(F)c2c1S(=O)(=O)Nc1cccc(C(F)(F)F)c1`: the Potency was 18.4 µM (active). As to `CCCNC(=O)C1(C)CCCN(C(=O)c2cccc(OC(C)=O)c2C)C1` (stereo not drawn), the Potency result was “inactive”. In the case of `COc1ccc(CCNC(=O)c2cnc(Cl)c(Cl)c2)cc1` it was “inactive”. On to `Oc1ccc(/C=N/N(Cc2ccccc2)c2ccccc2)cc1`, for which the Potency is 16.4 µM (active). Consider `CCOC(=O)C1=C(C)Nc2nc3ccccc3n2C1c1cccs1` (stereo not drawn), for which the Potency result was “inactive”. In the case of `COc1ccc(Br)cc1/C=N/Nc1ccc(Cl)c(C(=O)O)c1`, the Potency result is “inactive”. As for `COC(=O)C[C@H]1C=C[C@H](NC(=O)c2ccc(F)cc2)[C@@H](CO)O1`, the entry is “inactive”; as for `C=CCN1CCN(c2ccncc2S(=O)(=O)N2CCN(C)CC2)CC1`, “inactive”. Take `COc1ccc(C(O)c2nc(-c3ccc4c(c3)OCO4)cs2)cc1` (stereo not drawn): the Potency result is “inactive”.

On to `N#Cc1cccc(NC(=O)c2cc(C3CCCCN3C(=O)CCc3ccccc3)on2)c1` (stereo not drawn), for which the Potency result was “inactive”. Consider `CC1(C)NC(=O)N(CC(=O)Nc2ccc(-c3ccccc3)cc2)C1=O`, for which the Potency result is “inactive”. `CCC1NC(=O)c2cccnc2-n2c1nc1ccc(C)cc1c2=O` (stereo not drawn): the Potency entry was “inactive”. Consider `CN1CCN(c2ccc3c(c2)OC[C@H](Cc2ccccc2)NS3(=O)=O)CC1`, for which the Potency entry is “inactive”.

With `COc1ccc(-c2ccc(CN3C(C(C)C)C(=O)N(Cc4cn(CC5CCCCC5)nn4)CCS3(=O)=O)cc2)cn1` (stereo not drawn), the Potency entry is “inactive”. Take `Cc1ccccc1OCCOc1ccc([N+](=O)[O-])cc1/C=N/n1cnnc1`: the Potency is 4.61 µM (active).

Regarding `O=C(O)CCn1cc(/C=C/C(=O)c2ccc(Cl)cc2)c(-c2cccc(Br)c2)n1`, the Potency is 23.1 µM (active). In the case of `CCOC(=O)c1cc2cc(OC)ccc2n1C1CCN(C)CC1` it was “inactive”; in that of `Cc1ccc(CNC(=O)CCNC(=O)Cn2ccc3ccccc3c2=O)cc1`, “inactive”. Regarding `COc1ccc2c(CC(=O)N3CCc4cc(OC)c(OC)cc4C3)coc2c1`, the Potency result was “inactive”. In the case of `CC1C(=O)N(Cc2cn(CC3CCCCC3)nn2)CCS(=O)(=O)N1Cc1ccc(-c2cccc(N(C)C)c2)cc1` (stereo not drawn) it was “inactive”.

Regarding `C[C@@H]1Cn2cnc(C(=O)Nc3ccc(CNC(=O)OC(C)(C)C)cc3)c2C(=O)N1`, the Potency result is “inactive”. Regarding `O=C(OCc1cn([C@@H]2C[C@H](c3ccc(Cl)cc3)N(Cc3cccs3)C[C@H]2O)nn1)c1ccccc1`, the Potency result is “inactive”. As for `CC(=O)Nc1ccc(Nc2cc(C)nc(Nc3ccc(NC(C)=O)cc3)n2)cc1`, the entry is “inactive”. Turning to `CCc1ccccc1OCC(=O)Nc1nnc(C2CC2)s1`, the Potency entry was “inactive”. In the case of `Cc1ccc(-c2nc3ccccn3c2Nc2ccc(F)cc2)o1` it was “inactive”. In the case of `O=c1cc(CN2CCCCCCC2)c2c(ccc3ccccc32)o1`, the Potency result was “inactive”. With `COc1ccc(OCCCC(=O)Oc2ccc(OC)cc2)cc1`, the Potency entry is “inactive”. As for `COc1ccccc1NC(=O)[C@H](COCc1ccccc1)NC(=O)OC(C)(C)C`, the entry is “inactive”; as for `CC(=O)c1ccc(Nc2nc(C(N)c3ccccc3Cl)cs2)cc1` (stereo not drawn), “inactive”; as for `CN(C)c1ccc(C2N(C)C(=O)c3ccccc3N2C)cc1` (stereo not drawn), “inactive”. On to `COc1cccc(-n2c(SCC(=O)NC3CCCCC3)nc3n[nH]c(C)c3c2=N)c1`, for which the Potency was 18.4 µM (active).

On to `CSc1nc(N(C)NC(=O)c2cccc(C)c2)c2ccccc2n1`, for which the Potency is 0.0461 µM (active). As for `Cc1ccc(C(=O)Nc2c(-c3ccccc3)[nH][nH]c2=O)cc1`, the entry is “inactive”; as for `COc1ccc(CC(=O)NC2CCSc3ccccc32)cc1OC` (stereo not drawn), “inactive”; as for `CC(C)c1nccn1S(=O)(=O)c1cc([N+](=O)[O-])ccc1Cl`, “inactive”. As for `Oc1ccccc1-c1cc(-c2ccc(Cl)cc2)n[nH]1`, the figure is 16.4 µM (active); as for `Nc1ncnc2c1ncn2[C@@H]1O[C@H](C(=O)NCC(F)(F)F)[C@@H](O)[C@H]1O`, “inactive”; as for `COc1cccc(NC(=O)C2(C)CCN2C(=O)CCC2CCCC2)c1` (stereo not drawn), “inactive”.

Turning to `COc1ccc(CCNS(=O)(=O)c2cccc3cccnc23)cc1OC`, the Potency entry was “inactive”.
